Compounds with a hit are over-represented: about 6.5% of the library has one in this group of screens.
Spn PMK inh = blocks S. pneumoniae phosphomevalonate kinase. purified PMK, PK/LDH-coupled NADH absorbance 340 nm. inhibition, % at 10 µM. 65,000 tested, 0.49% active. AID 539;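 active = top-ranked compounds by inhibition in the single 10 µM screen, taking a fixed number of the strongest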;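 also: 0% = full reaction with DMSO carrier and 100% = background rate without enzyme reaction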
NADH coupling = inhibitors of enzymes used to reach an NAD/NADH endpoint; 65,000 tested, 0.02% active; coupled PK/LDH NADH assays, four targets; IC50, µM (highest dose often 10 µM), inactives show at the highest dose inhibition; AID 774;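 active = single-dose screening hits from any of four coupled enzyme assays that gave an IC50 when retested across doses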;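 also: the DPM-DC format reads NADH fluorescence rather than 340 nm absorbance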
Autofluor 339 = intrinsic fluorescence of library compounds, ex339/em460 – biochemical, MLSMR library, data from DPM-DC assay, artefact control, profiling panel; fluorescence fold increase at 10 µM; 65,000 tested, 5.5% active; compound autofluorescence, ex339/em460 nm, NADH buffer; hits give high values; 1 = no-compound wells, NADH background;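 active = at 10 µM, mean starting fluorescence two-fold or more over control wells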;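 also: signal is the first read of a kinetic run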
Spn MK inh = inhibitors of Streptococcus pneumoniae mevalonate kinase | purified MK, PK/LDH-coupled NADH absorbance 340 nm | AID 555 | inhibition, % at 10 µM | 65,000 tested, 0.48% active;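 active = ranked among the strongest by inhibition in the single 10 µM screen, a fixed top-ranked set picked for dose follow-up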
DPM-DC inhibit = S. pneumoniae DPM-DC inhibition. purified DPM-DC, PK/LDH coupled NADH fluorescence. calls only at 10 µM. 65,000 tested, 0.49% active. AID 556;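 active = the 320 compounds with the highest percent inhibition in the single-dose primary screen, excluding strongly autofluorescent ones, cut at about 32% in these data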;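 also: kinetic rate of NADH fluorescence loss reporting ADP formed by the decarboxylase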
Abs 340nm = absorbance at 340 nm. AID 708. 65,000 tested, under 10 active. fold change at 10 µM. compound absorbance at 340 nm, fold over control;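 active = at 10 µM dose, initial 340 nm absorbance at least 2 fold that of control wells; inactive = change under 2 fold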;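 also: initial absorbance extrapolated from kinetic A340 decline of NADH oxidation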
* = called active by the depositor; i = inactive; nt = not tested or not shown; + = active, no number.

SMILES | Spn PMK inh | NADH coupling | Autofluor 339 | Spn MK inh | DPM-DC inhibit | Abs 340nm
CCC(=NCc1ccc(F)cc1)c1c(O)n(C)c(=O)n(C)c1=O | 18.0 | 6.0% | 1.1 | 1.0 | i | 1.05
CN(C)c1cc(N)c2c(n1)CCC2 (tested in a mixture with another compound) | 18.0 | 5.0% | 1.12 | 0.0 | i | 1.05
COc1cc(OC)c(OC)cc1CNCCc1ccc(OC)c(OC)c1 | 0.0 | 14.0% | 1.04 | 42.0* | i | 1.08
CCCCn1c(O)c(C=NC2CC3CCC2(C)C3(C)C)c(=O)[nH]c1=O (stereo not drawn) | 2.0 | 3.0% | 1.1 | 8.0 | i | 1.01
COc1ccc(-c2cc(C(F)(F)F)n3nc(C(=O)N4CCC5(CC4)OCCO5)cc3n2)cc1OC | 9.0 | 23.0% | 1.64 | 5.0 | + | 1.21
COc1ccc(C2=NCC(=O)N(CC(=O)NCc3ccco3)c3sc4c(c32)CCCC4)cc1OC | 15.0 | 5.0% | 1.01 | 0.0 | i | 1
COCCn1cc(C(=O)N2CCC3(CC2)OCCO3)c2c3ccccc3n(C)c2c1=O | 13.0 | 7.0% | 4.31* | 0.0 | nt | 1.03
CCOC(=O)c1c(C)n(Cc2ccco2)c2ccc(OC)cc12 | 0.0 | 0.0% | 1.13 | 0.0 | i | 1.08
O=C(Cc1ccccc1)OC(COCc1ccccc1)CN1CCOCC1 (stereo not drawn) | 7.0 | 2.0% | 1.03 | 0.0 | i | 0.98
Cc1nonc1-c1nc(-c2nonc2N)n[nH]1 | 11.0 | 8.0% | 1.07 | 14.0 | i | 0.97
CC(C)OCCCNC(=O)c1c(N)n(Cc2cccs2)c2nc3ccccc3nc12 | 6.0 | 1.0% | 3.04* | 0.0 | nt | 1.02
Cn1c2ccccc2c2c(C(=O)N3CCC4(CC3)OCCO4)cn(C3CCCC3)c(=O)c21 | 17.0 | 17.0% | 2.09* | 16.0 | nt | 1.05
CCC1(CC)C(=O)NC(=Nc2cccc(C(F)(F)F)c2)NC1=O | 0.0 | 1.0% | 1.04 | 2.0 | i | 0.98
COCCCNC(=O)c1c(NC(=O)c2ccco2)n(Cc2ccccc2)c2nc3ccccc3nc12 | 11.0 | 9.0% | 3.82* | 7.0 | nt | 1.1
CCOC(=O)c1c(N)n(Cc2ccc(OC)cc2)c2nc3ccccc3nc12 | 4.0 | 5.0% | 3.89* | 6.0 | nt | 1
Nc1c(C(=O)NCc2ccco2)c2nc3ccccc3nc2n1CCN1CCCCC1 | 4.0 | 3.0% | 2.29* | 1.0 | nt | 1.05
COc1cc(C)c(CN2CCN(c3ccccc3)CC2)cc1C | 8.0 | 19.0% | 1.07 | 49.0* | i | 1.05
COc1ccc(CN2CCN(c3ccccc3)CC2)c(C)c1C | 23.0 | 24.0% | 1.06 | 50.0* | i | 1.05
Cc1cccc(N2CCc3c2nc2ccccc2c3N)c1 | 0.0 | 0.0% | 3.8* | 0.0 | nt | 1.07
CCOC(=O)c1c(-c2ccc(OC)cc2)oc2ccc(OC(=O)N(C)C)cc12 | 11.0 | 6.0% | 3.78* | 1.0 | nt | 1.08
O=C1C2CCCN2C(c2cccnc2)N1c1nccs1 (stereo not drawn) | 16.0 | 6.0% | 1.13 | 1.0 | i | 1.02
CC(=Nc1ccc2c(c1)CCC2)c1c(O)n(C)c(=O)n(C)c1=O | 3.0 | 1.0% | 1.15 | 0.0 | i | 1.08
CC1(C)C(c2ccccc2)=NC(c2cccnc2)N1O (stereo not drawn) | 0.0 | 3.0% | 0.97 | 13.0 | i | 0.98
CC(c1ccc(F)cc1)n1cc(C(=O)NCc2ccc3c(c2)OCO3)nn1 (stereo not drawn) | 0.0 | 2.0% | 1.11 | 5.0 | i | 1.07
CCC(=NCCCN1CCOCC1)c1c(O)n(Cc2ccccc2)c(=O)[nH]c1=O | 8.0 | 2.0% | 1.04 | 4.0 | i | 1
SMILES | Spn PMK inh | NADH coupling | Autofluor 339 | Spn MK inh | DPM-DC inhibit | Abs 340nm
CCN(CC)CCCN=C(C)c1c(O)n(-c2ccc(C)cc2)c(=O)[nH]c1=O | 11.0 | 5.0% | 1.13 | 5.0 | i | 1.04
COCCCn1c(N)c(C(=O)OCCOC)c2nc3ccccc3nc21 | 14.0 | 13.0% | 3.84* | 11.0 | nt | 1.1
O=P1(NC2CCCC2)COc2ccccc2OC1 | 12.0 | 19.0% | 0.98 | 10.0 | + | 1.01
CCCNC(=O)c1c(N)n(Cc2ccc3c(c2)OCO3)c2nc3ccccc3nc12 | 14.0 | 3.0% | 2.15* | 8.0 | nt | 0.99
Nc1c(C(=O)OCC2CCCO2)c2nc3ccccc3nc2n1Cc1cccs1 (stereo not drawn) | 15.0 | 8.0% | 2.09* | 0.0 | nt | 1.08
CCOC(=O)c1c(C)n(CCOC)c2ccc(O)cc12 | 2.0 | 1.0% | 1.15 | 0.0 | i | 1.02
O=c1cccc2n1CC1CC2CN(C(c2cccc(F)c2)c2sc3ncnn3c2O)C1 (stereo not drawn) | 13.0 | 6.0% | 0.9 | 2.0 | i | 1.04
